Among all 3,200 compounds or so, about 300 (9.4%) showed activity. The sample as a whole holds a higher share of actives than the screen did.
Test system: A673/TR/shEF
Experiment: cell viability (LOESS-normalised, relative to median of negative controls) (log2 ratio); higher = more viable cells (less compound effect), active = hit call of the paper (over 3 MAD below the median)
Conditions: treatment time: 72 h
Method in brief: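 Doxycycline, present or absent from 24 h before compounds, was used to induce EWS-FLI1 shRNA knockdown in A673/TR/shEF Ewing sarcoma cells at 1,500 per well in 384-well plates. Cells then received library compounds at two or more concentrations, or DMSO controls, for three days. Viability was measured by CellTiter-Glo luminescence on an Envision reader, and per-plate LOESS correction, division by the negative-control median and log2 transformation followed.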

[1] = 0.25 µM, library screen: screen1, EWS-FLI1 expression: high (no doxycycline)
[2] = 0.25 µM, library screen: screen1, EWS-FLI1 expression: low (doxycycline-induced shRNA knockdown)
[3] = 2.5 µM, library screen: screen1, EWS-FLI1 expression: high (no doxycycline)
[4] = 2.5 µM, library screen: screen1, EWS-FLI1 expression: low (doxycycline-induced shRNA knockdown)
[5] = 0.025 µM, library screen: screen2, EWS-FLI1 expression: high (no doxycycline)
[6] = 0.025 µM, library screen: screen2, EWS-FLI1 expression: low (doxycycline-induced shRNA knockdown)
[7] = 0.25 µM, library screen: screen2, EWS-FLI1 expression: high (no doxycycline)
[8] = 0.25 µM, library screen: screen2, EWS-FLI1 expression: low (doxycycline-induced shRNA knockdown)
[9] = 2.5 µM, library screen: screen2, EWS-FLI1 expression: high (no doxycycline)
[10] = 2.5 µM, library screen: screen2, EWS-FLI1 expression: low (doxycycline-induced shRNA knockdown)
[11] = 25 µM, library screen: screen2, EWS-FLI1 expression: high (no doxycycline)
[12] = 25 µM, library screen: screen2, EWS-FLI1 expression: low (doxycycline-induced shRNA knockdown)

Measured: cell viability (log2)

CC(=O)C1=C(O)[C@@H]2[C@H]3c4c[nH]c5cccc(c45)C[C@H]3C(C)(C)N2C1=O
inactive: [1] 0.0498 | [2] 0.042 | [3] 0.0855 | [4] 0.00492

COc1cc2c(cc1OC)C(=O)c1ccc(OC)c(OC)c1OCC(=O)C2
inactive: [1] 0.0297 | [2] 0.0329 | [3] 0.104 | [4] 0.0978

COc1ccc2c(c1O)-c1c(OC)c(OC)cc3c1[C@H](C2)N(C)CC3
inactive: [1] -0.01 | [2] -0.0109 | [3] 0.111 | [4] 0.131

COc1cc2c(c(OC)c1OC)-c1ccc(OC)c(=O)cc1[C@@H](NC(C)=O)CC2
active: [1] -4.23 | [2] -0.935 | [7] -3.33 | [8] -0.503 | [3] -4.18 | [4] -0.869 | [9] -3.21 | [10] -0.472 | [11] -3.45 | [12] -0.515
inactive: [5] 0.127 | [6] 0.0363

COc1cc2c(c(OC)c1OC)-c1ccc(O)c(=O)cc1C(NC(C)=O)CC2 (stereo unspecified)
active: [3] -1.1 | [4] -0.493
inactive: [1] 0.0964 | [2] 0.0193

C=C(C)c1cc2cc(C(C)=O)c(O)cc2o1
inactive: [1] 0.113 | [2] 0.098 | [3] 0.0228 | [4] 0.00912

OCC(O)Cc1ccc2c(c1)OCO2 (stereo unspecified)
inactive: [1] 0.0615 | [2] 0.039 | [3] 0.0501 | [4] 0.111

CC1(C)C(=O)[C@@H]2O[C@@H]2[C@@]2(C)C1C[C@@H](O)[C@]1(C)C2CC[C@@]2(C)[C@H](c3ccoc3)OC(=O)C3OC321 (stereo partly specified)
inactive: [1] 0.0599 | [2] 0.093 | [3] 0.0793 | [4] 0.18

CC1(C)C(=O)C=C[C@]2(C)[C@H]3CC[C@@]4(C)[C@H](c5ccoc5)OC(=O)[C@H]5O[C@]54[C@]3(C)[C@H](O)C[C@@H]12
inactive: [1] -0.0265 | [2] 0.039 | [3] 0.0641 | [4] 0.0262

Cc1ccccc1CN1CCN(Cc2ccc(F)cc2)CC1
inactive: [1] 0.0915 | [2] 0.13 | [3] 0.113 | [4] 0.0962

C[C@@H]1CC[C@@]2(OC1)O[C@H]1[C@@H](O)[C@H]3[C@@H]4CC[C@H]5C[C@@H](O[C@@H]6O[C@H](CO)[C@H](O[C@@H]7O[C@H](CO)C(O)[C@H](O[C@@H]8OC[C@@H](O)[C@H](O)[C@H]8O)[C@H]7O[C@@H]7O[C@H](CO)[C@H](O)[C@H](O[C@@H]8O[C@H](CO)[C@@H](O)[C@H](O)[C@H]8O)[C@H]7O)[C@H](O)[C@H]6O)[C@H](O)C[C@]5(C)[C@H]4CC[C@]3(C)[C@H]1[C@@H]2C (stereo partly specified)
inactive: [1] 0.0473 | [2] 0.00355 | [3] 0.099 | [4] 0.184

C[C@H]1CC[C@]2(NC1)O[C@H]1C[C@H]3[C@@H]4CC[C@H]5C[C@@H](O[C@@H]6O[C@H](CO)[C@H](O[C@@H]7O[C@H](CO)[C@@H](O)[C@H](O[C@@H]8OC[C@@H](O)[C@H](O)[C@H]8O)[C@H]7O[C@@H]7O[C@H](CO)[C@@H](O)[C@H](O)[C@H]7O)[C@H](O)[C@H]6O)CC[C@]5(C)[C@H]4CC[C@]3(C)[C@H]1[C@@H]2C
inactive: [1] 0.0131 | [2] -0.12
active: [3] -1.17 | [4] -1.98

C[C@H]1CC[C@]2(NC1)O[C@H]1C[C@H]3[C@@H]4CC[C@H]5C[C@@H](O)CC[C@]5(C)[C@H]4CC[C@]3(C)[C@H]1[C@@H]2C
inactive: [1] 0.0391 | [2] 1.7e-05 | [3] 0.161 | [4] 0.0669

CCNc1nc(Cl)nc(NC(C)C)n1
inactive: [1] 0.143 | [2] 0.0518 | [3] 0.132 | [4] 0.0856

CCC1(C2=NCCN2)Cc2ccccc2O1 (stereo unspecified)
inactive: [7] 0.203 | [8] 0.0265 | [9] 0.184 | [10] 0.0979

CO[C@@H]1C[C@@H](C[C@H]2CC[C@H](C)[C@H]([C@@H](C)C(=O)O)O2)O[C@]2(O[C@](C)([C@H]3CC[C@@](C)([C@@H]4O[C@@H]([C@H]5O[C@@](O)(CO)[C@H](C)C[C@@H]5C)C[C@@H]4C)O3)C[C@H]2C)[C@@H]1C
inactive: [1] 0.0701 | [2] 0.147 | [4] -0.0408
active: [3] -0.685

CC[C@@]1([C@H]2O[C@H]([C@H]3O[C@@](O)(CO)[C@H](C)C[C@@H]3C)C[C@H]2C)CC[C@H]([C@@]2(C)CC[C@]3(C[C@H](O)[C@@H](C)[C@@H]([C@H](C)[C@H](OC)[C@@H](C)C(=O)O)O3)O2)O1
active: [3] -0.325
inactive: [1] -0.0386 | [2] 0.12 | [4] 0.0352

CN1CCc2cc(O)cc3c2C1Cc1ccc(O)c(O)c1-3 (stereo unspecified)
inactive: [7] 0.248 | [8] 0.14 | [9] 0.197 | [10] 0.135

Nc1ccc2c(n1)[nH]c1ccccc12
inactive: [7] 0.156 | [8] 0.0674 | [9] 0.0702 | [10] 0.0934

Nc1ccc(CCN2CCN(c3cccc(C(F)(F)F)c3)CC2)cc1
inactive: [7] 0.0196 | [8] 0.0537 | [9] 0.131 | [10] 0.044

C[C@@H]1C[C@H]2CC(=O)[C@H]3CCCN4CCC[C@H]2[C@]34C1
inactive: [1] 0.103 | [2] 0.0455 | [3] 0.108 | [4] 0.0845

O=P1(N(CCCl)CCCl)NCCCO1 (stereo unspecified)
inactive: [5] 0.105 | [6] 0.0824 | 0.103 µM, library screen: screen3, EWS-FLI1 expression: high (no doxycycline) 0.146 | 0.103 µM, library screen: screen3, EWS-FLI1 expression: low (doxycycline-induced shRNA knockdown) 0.0804 | [1] 0.11 | [2] 0.163 | [7] 0.137 | [8] 0.0863 | 0.308 µM, library screen: screen3, EWS-FLI1 expression: high (no doxycycline) 0.0638 | 0.308 µM, library screen: screen3, EWS-FLI1 expression: low (doxycycline-induced shRNA knockdown) 0.0134 | 0.926 µM, library screen: screen3, EWS-FLI1 expression: high (no doxycycline) 0.0846 | 0.926 µM, library screen: screen3, EWS-FLI1 expression: low (doxycycline-induced shRNA knockdown) 0.061 | [3] 0.228 | [4] 0.17 | [9] 0.122 | [10] 0.0525 | 2.8 µM, library screen: screen3, EWS-FLI1 expression: high (no doxycycline) 0.114 | 2.8 µM, library screen: screen3, EWS-FLI1 expression: low (doxycycline-induced shRNA knockdown) 0.0823 | 8.3 µM, library screen: screen3, EWS-FLI1 expression: high (no doxycycline) 0.0653 | 8.3 µM, library screen: screen3, EWS-FLI1 expression: low (doxycycline-induced shRNA knockdown) 0.1 | [11] 0.0276 | [12] 0.165 | 25 µM, library screen: screen3, EWS-FLI1 expression: high (no doxycycline) 0.071 | 25 µM, library screen: screen3, EWS-FLI1 expression: low (doxycycline-induced shRNA knockdown) 0.141

Cc1c(N)nc([C@H](CC(N)=O)NC[C@H](N)C(N)=O)nc1C(=O)N[C@H](C(=O)N[C@H](C)[C@@H](O)[C@H](C)C(=O)N[C@H](C(=O)NCCc1nc(-c2nc(C(=O)NCCC[S+](C)C)cs2)cs1)[C@@H](C)O)[C@@H](OC1OC(CO)C(O)C(O)C1OC1OC(CO)C(O)C(OC(N)=O)C1O)c1cnc[nH]1 (stereo partly specified)
inactive: [1] 0.091 | [2] 0.105 | [3] 0.125 | [4] 0.052

C[C@]12CC[C@H](O)C[C@@H]1CC[C@@H]1[C@@H]2CC[C@]2(C)C(=O)CC[C@@H]12
inactive: [1] 0.113 | [2] 0.0515 | [3] 0.101 | [4] 0.0566

C[C@]12CC[C@H](O)C[C@@H]1CC[C@@H]1[C@@H]2CC[C@]2(C)[C@@H](O)CC[C@@H]12
inactive: [1] 0.128 | [2] 0.00375 | [3] 0.117 | [4] 0.154

C[C@]12CC[C@H](O)C[C@H]1CC[C@@H]1[C@@H]2[C@H](O)C[C@]2(C)[C@@H](C3=CC(=O)OC3)CC[C@]12O
inactive: [1] 0.0899 | [2] -0.0779
active: [3] -0.259 | [4] -0.409

C[C@]12CC[C@H](O)C[C@H]1CC[C@@H]1[C@@H]2C[C@@H](O)[C@]2(C)[C@@H](C3=CC(=O)OC3)CC[C@]12O
active: [3] -0.488 | [4] -0.691
inactive: [1] 0.0425 | [2] -0.036

C[C@]12CC[C@@H](O)C[C@@H]1CC[C@@H]1[C@@H]2CC[C@]2(C)C(=O)CC[C@@H]12
inactive: [1] -0.00242 | [2] -0.00815 | [7] 0.137 | [8] 0.0672 | [3] 0.0414 | [4] 0.0708 | [9] 0.202 | [10] 0.0943

C[C@]12CCC3C(CC[C@H]4C[C@H](O)CC[C@]34C)C1CC[C@@H]2O (stereo partly specified)
inactive: [1] 0.158 | [2] 0.216 | [3] 0.201 | [4] 0.106

CN1C2C[C@H](OC(=O)[C@H](CO)c3ccccc3)CC1[C@@H](O)C2 (stereo partly specified)
inactive: [1] 0.0376 | [2] 0.0137 | [3] 0.116 | [4] 0.0715

C=C1C2CC[C@@]3(C)[C@H](c4ccoc4)OC(=O)C[C@]13O[C@H]1CC(=O)C(C)(C)[C@H](C(OC(C)=O)C(=O)OC)[C@@]21C (stereo partly specified)
inactive: [1] 0.0428 | [2] 0.0583 | [3] 0.106 | [4] 0.119

CN1C2CCC1CC(OC(c1ccccc1)c1ccccc1N)C2 (stereo unspecified)
inactive: [1] 0.0792 | [2] 0.0013 | [7] 0.13 | [8] 0.107 | [3] 0.094 | [4] -0.0817 | [9] 0.165 | [10] 0.125

C[C@@H]1C(=O)O[C@H]2[C@H]1CC[C@@]1(C)C=CC(=O)[C@@]3(C)O[C@@]213
inactive: [1] -0.0341 | [2] 0.0137 | [3] 0.0354 | [4] 0.0553

COP(N)(=O)SC (stereo unspecified)
inactive: [1] 0.148 | [2] 0.0387 | [3] 0.151 | [4] 0.112

COc1cc(C(O)CN)ccc1O (stereo unspecified)
inactive: [7] 0.137 | [8] 0.137 | [9] 0.0316 | [10] 0.00185

Reference: the supplement of paper PMC6089552
